# Screens from PubChem.
# Compounds with a hit are over-represented: about 10% of the library has one in this group of screens.
# ALDH1A1 block: inhibitors of human aldehyde dehydrogenase 1A1. P00352. Purified ALDH1A1, NADH fluorescence, propionaldehyde substrate. Potency, µM (highest dose often 75.3 µM), without a hit: at the top dose activity, negative = inhibition, hits mostly inhibitors. 220,000 tested, 7.3% active. AID 1030;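 note: potency is the fitted concentration of half-maximal effect; plate controls were no enzyme wells and a reference inhibitor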
# Lamin A splicing: changes lamin A minigene splicing in HeLa cells; HeLa LMNA splicing GFP/RFP minigene ratio, 48 h; Potency, µM (highest dose often 46.1 µM), without a hit: at the highest dose ratio change, negative = inhibition, hits mostly inhibitors; 200,000 tested, 0.01% active; active = well fitted inhibition curve with a large enough effect in the signal ratio, with a control signal flat, not every such curve was filed as active; inconclusive = small, poorly fitted or top-dose-only effect, or effect the other way, or a change in a side signal; the % refers to the signal ratio; note: potency is the fitted concentration of half-maximal effect
#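 S3 HeLa cells stably expressing lamin A-EGFP splicing minigene plus DsRed2, 600 cells/well, 48 h compound exposure at 37C. Laser-scanning cytometry; analysed as GFP (500-530 nm)/RFP (575-640 nm) total intensity ratio; 0.5% DMSO vehicle.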
# PNC assembly inh: perinucleolar compartment assembly inhibition | PC3M PTB-GFP, PNC prevalence imaging, 16 h; active compounds read low | activity change (PNC), negative = inhibition, % at 10 µM | 140,000 tested, 3.1% active;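 active = readout at or below -70, meaning at least 70% loss of cells showing the perinucleolar compartment, a nuclear body marking cancer cells; inconclusive = readout between -30 and a set limit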;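 note: plate controls were DMSO wells for no effect and camptothecin positive control wells for full effect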
#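 Compounds are pinned in duplicate onto adhered PC3M cells stably expressing GFP-tagged PTB and incubated 16 h at 37 C. Cells are then fixed, nuclei stained with Hoechst, and PNC-positive cells counted.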
# ALOX12 inhib: 12-hLO (ALOX12) enzyme inhibition | P18054 | purified 12-hLO, xylenol orange hydroperoxide absorbance | Potency, µM (doses to about 57.1 µM), inactives show at the top dose activity change, negative = inhibition, actives largely listed as inhibitors | 150,000 tested, 0.12% active | AID 1452; active = well fitted inhibition curve with a large enough effect; inconclusive = small, poorly fitted or top-dose-only effect; note: potency is the fitted concentration of half-maximal effect; nearly all actives have a fitted effect of over 55% in size
#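 150 nM 12hLO, 25 mM Hepes pH 7.0 + 0.01% Triton X-100; cpd preinc 15 min RT; 40 uM arachidonic acid, 30 min RT; Fe-XO 30 min; A573/A405 ratio as read-out.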
# HPGD block: HPGD (human) dehydrogenase inhibition; 150,000 tested, 4.3% active; Potency, µM, for the others: at the highest dose activity change, negative = inhibition, actives largely listed as inhibitors; P15428; purified HPGD, NADH fluorescence kinetic, PGE2 substrate; note: potency is the fitted concentration of half-maximal effect
# Target sequence (P15428 whole entry, looked up): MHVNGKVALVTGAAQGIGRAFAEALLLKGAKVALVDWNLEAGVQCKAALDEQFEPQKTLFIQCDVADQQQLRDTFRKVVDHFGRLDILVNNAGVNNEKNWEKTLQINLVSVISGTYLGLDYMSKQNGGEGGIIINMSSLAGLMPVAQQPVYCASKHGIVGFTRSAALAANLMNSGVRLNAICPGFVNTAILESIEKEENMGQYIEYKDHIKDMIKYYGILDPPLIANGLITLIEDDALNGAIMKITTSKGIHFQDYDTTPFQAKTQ
#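 NADH formation kinetics: reaction with 30 uM PGE2 and 1 mM NAD+ (final), 20 nM enzyme, Tris-HCl pH 8 with Tween 20, after 15 min compound preincubation at room temperature. Fluorescence change, last versus first of five reads.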
# Starred values were filed as active, the others as inactive; ? = inconclusive; . = not tested or not shown; [ ] = remark or other dose. Unless noted, calls come from the whole dose curve; as a rule, active = well fitted inhibition curve with a large enough effect (not every such curve was filed as active); inconclusive = small, poorly fitted or top-dose-only effect, or another doubt; inactive = no such curve, though single readings can be large or run the other way. Unless noted, % is set by controls: 0 for no effect and ±100 for the full control effect.
SMILES,ALDH1A1 block,Lamin A splicing,PNC assembly inh,ALOX12 inhib,HPGD block
CCNc1ncc2ncc(=O)n(C)c2n1,?,.,.,-2%,?
COc1ccccc1NC(=S)N1CCN(c2ccccn2)CC1,?,11%,?,-4%,-29%
CCOc1cc(C=C(C#N)C#N)ccc1Oc1ccc([N+](=O)[O-])cn1,3.2µM*,.,.,.,.
Cc1cc(C)c2nc(SCC(=O)N3CC(=O)Nc4ccccc43)c(C#N)cc2c1,?,?,-104*,-2%,?
O=S(=O)(N/N=C1/CC(c2ccccc2)Oc2ccccc21)c1ccc(Br)cc1 (centres undefined),22µM*,-14%,?,-16%,-18%
COc1cccc([C@@H]2Oc3ccc(OC)cc3/C(=N/O[C@@H](C)c3cn([C@H]4COC[C@H]4O)nn3)[C@@H]2O)c1,0%[13.5 µM],.,.,.,.
NC(=S)N=Nc1c(O)n(CCCl)c2ccc(Br)cc12,7%,.,.,.,.
O=C(O)C1=C/C(=C(/c2ccccc2)c2cc(C(=O)O)c(O)c3ccccc23)c2ccccc2C1=O,9%[13.5 µM],.,.,-5%[11.4 µM],-5%
Cc1cccc(CNC(=O)c2sc3ncnc(N(C)C4CCCCC4)c3c2C)c1,.,0%[46 µM],.,.,.
O=C(OC1CCS(=O)(=O)c2sccc21)c1ccccc1 (centres undefined),22µM*,?,?,-9%,-10%
NC(=O)N/N=C/c1coc2ccc3ccccc3c2c1=O,-10%,-3%[46 µM],.,.,.
COc1ccc(S(=O)(=O)NCc2ccc3c(c2)CCN3C(=O)c2ccc(C)cc2)cc1Cl,.,-7%[46 µM],.,.,.
O=C(Nc1ccon1)c1sc2cc(F)ccc2c1Cl,5%,-12%,-100*,2%,-18%
CCCCCOC(=O)c1ccc(OC(=O)c2sc3ncn(Cc4cccc(F)c4)c(=O)c3c2C)cc1,.,11%[46 µM],.,.,.
CCOC(=O)Cc1ccc(NC(=O)NCc2cccn2Cc2ccccc2)cc1,.,-6%[46 µM],.,.,.
CC(C)OC(=O)c1nnn(-c2nonc2N)c1CN1CCc2ccccc2C1,?,0%,2,-2%,-10%
Cc1nc2cnc(N3CCN(C)CC3)nc2n(C)c1=O,?,-16%,.,.,.
COc1ccccc1NC(=O)C(=O)NCCc1csc(-c2cccc(F)c2)n1,.,-5%[46 µM],.,.,.
C=CCN1C(=O)S/C(=C\c2ccc3c(c2)n(C)c(=O)n3C)C1=O,0.28µM*,-6%,13,3%,14%
COc1ccc(CN(CCC(c2ccccc2)c2ccco2)C(=O)c2ccco2)cc1 (centres undefined),7.9µM*,?,2,-10%,28µM*
CC(C)=NO[C@@H](C)c1cc(-c2c(C)cc(C)cc2C)no1,12%[13.5 µM],.,.,.,.
CC1(C)O[C@H]2OC([C@H](O)CON3C(=O)c4ccccc4C3=O)[C@H](O)[C@H]2O1 (some centres undefined),4%,4%,40,-6%,16µM*
CCOc1ccc2ncc(C(=O)c3ccc(OC)cc3)c(N3CCN(CC)CC3)c2c1,0.71µM*,-7%[46 µM],.,.,.
CC(C)(C)c1ccc(S(=O)(=O)CCc2ccccn2)cc1,7.1µM*,-6%,?,5%,-14%
C=CCn1c2ccccc2c2nnc(SCN3C(=O)c4ccccc4C3=O)nc21,28µM*,15%,46,-2%,-29%
CC(C)(C)NC(=O)c1ccncc1,13%,6%,-1,0%,-1%
O=C1c2ccccc2C(=O)N1CSc1nnc2c3ccccc3n(CCc3ccccc3)c2n1,18µM*,0%,-20,5%,-11%
C[C@@]12C[C@H](O)C3[C@H](CCC4=CC(=O)CC[C@]43C)[C@H]1CC[C@@H]2c1csc(N)n1 (some centres undefined),2µM*,.,.,.,-3%
